Of roughly 7,900 targets only a part is listed; those with a hit were picked by preference. About 0.6% of all pairs of compound and target were hits.
Experiments:
Experiment in all cases: log2 fold change, soluble protein after heating vs DMSO (PISA); higher = thermal stabilisation; K562 cells, 10 uM, 30 min; active = over 0.2 and 3.5 SD of the protein, either way, in both replicates (recomputed)
saracatinib = compound: CN1CCN(CCOc2cc(OC3CCOCC3)c3c(Nc4c(Cl)ccc5c4OCO5)ncnc3c2)CC1 [saracatinib]
Method in brief: (§1)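 Values are thermal stability changes relative to control samples and are taken from duplicates. They are stated as log2 fold changes. Before quantification by TMTpro 16plex LC-MS/MS with equalised channel sums, K562 cells at 2×10^6 cells/mL were treated with 10 μM compound for 30 min, heated in aliquots for 3 min across 48°C-58°C, pooled, extracted in PBS with 0.5% NP-40 at 4°C, and centrifuged at 21,000xg for 90 min to give the soluble supernatant.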

sotrastaurin = compound: CN1CCN(c2nc(C3=C(c4c[nH]c5ccccc45)C(=O)NC3=O)c3ccccc3n2)CC1 [sotrastaurin]
Method in brief: as §1

alvocidib = compound: CN1CC[C@H](c2c(O)cc(O)c3c(=O)cc(-c4ccccc4Cl)oc23)[C@H](O)C1 [alvocidib]
Method in brief: as §1

Tubastatin A = compound: CN1CCc2c(c3ccccc3n2Cc2ccc(C(=O)NO)cc2)C1 [Tubastatin A]
Method in brief: as §1

[1] = compound: CNC(=O)C1=CC=CC=C1NC2=NC(=NC=C2Cl)NC3=C(C=C(C=C3)N4CCOCC4)OC
Method in brief: as §1

defactinib = compound: CNC(=O)c1ccc(Nc2ncc(C(F)(F)F)c(NCc3nccnc3N(C)S(C)(=O)=O)n2)cc1 [defactinib]
Method in brief: as §1

rucaparib = compound: CNCc1ccc(-c2[nH]c3cc(F)cc4c3c2CCNC4=O)cc1 [rucaparib]
Method in brief: as §1

[2] = compound: CNc1nc(-c2ccc3c(N)n[nH]c3c2)cc(N2C[C@@H](C(=O)NC3CCCCC3)CC[C@H]2C)n1
Method in brief: as §1

encorafenib = compound: COC(=O)N[C@@H](C)CNc1nccc(-c2cn(C(C)C)nc2-c2cc(Cl)cc(NS(C)(=O)=O)c2F)n1 [encorafenib]
Method in brief: as §1

[3] = compound: COC(=O)[C@H](CCSC)NC(=O)C1=C(C=C(C=C1)NC[C@H](CS)N)C2=CC=CC=C2
Method in brief: as §1

[4] = compound: COC1=CC=C(C=C1)CN2C=CC3=C2C=C(C=C3)C(=O)NO
Method in brief: as §1

filanesib = compound: CON(C)C(=O)N1N=C(c2cc(F)ccc2F)S[C@@]1(CCCN)c1ccccc1 [filanesib]
Method in brief: as §1

zotarolimus = compound: CO[C@H]1C[C@@H]2CC[C@@H](C)[C@@](O)(O2)C(=O)C(=O)N2CCCC[C@H]2C(=O)O[C@H]([C@H](C)C[C@@H]2CC[C@H](n3cnnn3)[C@H](OC)C2)CC(=O)[C@H](C)/C=C(\C)[C@@H](O)[C@@H](OC)C(=O)[C@H](C)C[C@H](C)/C=C/C=C/C=C/1C [zotarolimus]
Method in brief: as §1

idasanutlin = compound: COc1cc(C(=O)O)ccc1NC(=O)[C@@H]1N[C@@H](CC(C)(C)C)[C@](C#N)(c2ccc(Cl)cc2F)[C@H]1c1cccc(Cl)c1F [idasanutlin]
Method in brief: as §1

alisertib = compound: COc1cc(Nc2ncc3c(n2)-c2ccc(Cl)cc2C(c2c(F)cccc2OC)=NC3)ccc1C(=O)O [alisertib]
Method in brief: as §1

[5] = compound: COc1cc2nc(-c3cc(F)ccc3O)nc(N[C@@H]3CNC[C@H]3C(C)(C)O)c2cc1OC
Method in brief: as §1

gefitinib = compound: COc1cc2ncnc(Nc3ccc(F)c(Cl)c3)c2cc1OCCCN1CCOCC1 [gefitinib]
Method in brief: as §1

[6] = compound: COc1cccc2cc(-c3nc([C@H]4CC[C@H](C(=O)O)CC4)n4ncnc(N)c34)[nH]c12
Method in brief: as §1

lapatinib = compound: CS(=O)(=O)CCNCc1ccc(-c2ccc3ncnc(Nc4ccc(OCc5cccc(F)c5)c(Cl)c4)c3c2)o1 [lapatinib]
Method in brief: as §1

pictilisib = compound: CS(=O)(=O)N1CCN(Cc2cc3nc(-c4cccc5[nH]ncc45)nc(N4CCOCC4)c3s2)CC1 [pictilisib]
Method in brief: as §1

Measured: log2 fold change

SH3GLB2 (UniProt Q9NR46)
UniProt Q9NR46, sequence (Q9NR46 whole entry, looked up): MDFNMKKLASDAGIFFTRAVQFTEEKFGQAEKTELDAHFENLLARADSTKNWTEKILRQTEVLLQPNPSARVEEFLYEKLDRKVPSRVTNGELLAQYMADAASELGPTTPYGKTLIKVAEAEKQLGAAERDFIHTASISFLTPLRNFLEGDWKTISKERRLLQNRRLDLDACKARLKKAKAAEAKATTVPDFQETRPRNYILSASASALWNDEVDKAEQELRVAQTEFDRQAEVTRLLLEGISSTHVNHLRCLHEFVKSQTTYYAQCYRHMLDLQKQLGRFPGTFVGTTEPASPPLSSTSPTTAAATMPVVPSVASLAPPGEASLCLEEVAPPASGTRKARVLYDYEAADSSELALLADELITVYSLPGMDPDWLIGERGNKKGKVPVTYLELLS
inactive: saracatinib -0.059 | sotrastaurin -0.08 | alvocidib -0.13 | Tubastatin A 0.024 | [1] -0.048 | defactinib -0.148 | rucaparib 0.042 | [2] -0.02 | encorafenib 0.029 | [3] -0.086 | [4] 0.016 | filanesib 0.085 | zotarolimus 0.052 | idasanutlin 0.061 | alisertib -0.011 | [5] -0.034 | gefitinib -0.004 | [6] -0.018 | lapatinib -0.04 | pictilisib 0.025

SLC18B1 (UniProt Q6NT16)
inactive: saracatinib 0.021 | sotrastaurin 0.023 | alvocidib 0.02 | Tubastatin A 0.04 | [1] 0.061 | defactinib 0.094 | rucaparib -0.012 | [2] -0.071 | encorafenib 0.012 | [3] 0.056 | [4] 0.072 | filanesib -0.094 | zotarolimus -0.068 | idasanutlin 0.083 | alisertib 0.022 | [5] 0.058 | gefitinib 0.01 | [6] 0.087 | lapatinib -0.061 | pictilisib 0.067

SCAMP2 (UniProt H3BUB6)
inactive: saracatinib -0.149 | sotrastaurin 0.171 | alvocidib 0.253 | Tubastatin A -0.056 | [1] -0.043 | defactinib 0.088 | rucaparib 0.072 | [2] -0.155 | encorafenib -0.311 | [3] 0.096 | [4] -0.27 | filanesib 0.126 | zotarolimus -0.217 | idasanutlin 0.134 | alisertib -0.019 | [5] 0.319 | gefitinib 0.003 | [6] 0.188 | lapatinib -0.329

RPS6KA2 isoform 2 (UniProt Q15349)
UniProt Q15349, sequence (Q15349 whole entry, looked up): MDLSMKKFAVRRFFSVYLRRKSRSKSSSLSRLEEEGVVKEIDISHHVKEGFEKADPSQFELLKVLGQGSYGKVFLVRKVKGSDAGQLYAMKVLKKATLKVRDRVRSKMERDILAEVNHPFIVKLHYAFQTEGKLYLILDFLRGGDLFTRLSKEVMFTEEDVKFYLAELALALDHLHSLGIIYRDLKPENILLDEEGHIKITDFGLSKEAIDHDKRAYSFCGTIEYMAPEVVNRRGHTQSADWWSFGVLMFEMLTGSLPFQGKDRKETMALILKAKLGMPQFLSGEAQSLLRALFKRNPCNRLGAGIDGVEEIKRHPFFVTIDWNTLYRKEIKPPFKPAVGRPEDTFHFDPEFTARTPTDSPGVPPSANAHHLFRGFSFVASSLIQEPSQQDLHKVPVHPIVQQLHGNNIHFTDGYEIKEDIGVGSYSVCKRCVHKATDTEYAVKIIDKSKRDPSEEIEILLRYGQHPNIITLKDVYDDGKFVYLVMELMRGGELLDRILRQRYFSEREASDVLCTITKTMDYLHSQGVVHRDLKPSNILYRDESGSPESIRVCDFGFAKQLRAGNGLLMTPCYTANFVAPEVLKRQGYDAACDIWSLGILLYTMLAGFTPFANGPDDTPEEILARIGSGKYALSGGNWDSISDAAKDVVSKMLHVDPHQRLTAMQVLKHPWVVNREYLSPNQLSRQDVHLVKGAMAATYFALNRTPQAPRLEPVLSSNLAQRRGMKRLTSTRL
active: [1] -0.422
inactive: saracatinib 0 | sotrastaurin -0.049 | alvocidib -0.019 | Tubastatin A -0.01 | defactinib -0.209 | rucaparib -0.049 | [2] -0.08 | encorafenib 0.014 | [3] -0.009 | [4] -0.023 | filanesib -0.006 | zotarolimus 0.016 | idasanutlin -0.033 | alisertib -0.052 | [5] -0.259 | gefitinib -0.078 | [6] 0.001 | lapatinib -0.011 | pictilisib -0.106

SERPINA7 (UniProt P05543)
inactive: saracatinib 0.339 | sotrastaurin 0.395 | alvocidib 0.018 | Tubastatin A -0.169 | [1] 0.147 | defactinib 0.056 | rucaparib -0.145 | [2] 0.061 | encorafenib -0.085 | [3] 0.078 | [4] -0.213 | filanesib 0.251 | zotarolimus -0.206 | idasanutlin 0.071 | alisertib 0.052 | [5] 0.008 | gefitinib -0.157 | [6] 0.381 | lapatinib -0.017 | pictilisib -0.088

RPS15 (UniProt P62841)
inactive: saracatinib -0.02 | sotrastaurin 0.07 | alvocidib 0.325 | Tubastatin A 0.087 | [1] 0.04 | defactinib 0.233 | rucaparib 0.226 | [2] 0.061 | encorafenib 0.028 | [3] 0.06 | [4] 0.086 | filanesib 0.192 | zotarolimus -0.082 | idasanutlin 0.049 | alisertib -0.107 | [5] 0.027 | gefitinib 0.008 | [6] -0.147 | lapatinib -0.01 | pictilisib -0.054

RPL38 (UniProt P63173)
inactive: saracatinib -0.018 | sotrastaurin 0.01 | alvocidib 0.088 | Tubastatin A 0.014 | [1] 0.027 | defactinib 0.126 | rucaparib 0.093 | [2] 0.044 | encorafenib 0.003 | [3] 0.037 | [4] -0.109 | filanesib 0 | zotarolimus -0.007 | idasanutlin 0.055 | alisertib -0.064 | [5] 0.061 | gefitinib -0.074 | [6] -0.171 | lapatinib 0.05 | pictilisib -0.053

SAAL1 (UniProt Q96ER3)
inactive: saracatinib 0.001 | sotrastaurin -0.044 | Tubastatin A -0.089 | [1] 0.042 | defactinib 0.203 | rucaparib 0.031 | [2] -0.069 | encorafenib 0.017 | [3] -0.031 | [4] -0.179 | filanesib -0.032 | zotarolimus 0.016 | idasanutlin -0.11 | alisertib -0.067 | [5] 0.214 | gefitinib -0.055 | [6] 0.018 | lapatinib -0.002 | pictilisib -0.018
active: alvocidib 0.355

SEC16A isoform 5 (UniProt O15027)
UniProt O15027, sequence (O15027 whole entry, looked up): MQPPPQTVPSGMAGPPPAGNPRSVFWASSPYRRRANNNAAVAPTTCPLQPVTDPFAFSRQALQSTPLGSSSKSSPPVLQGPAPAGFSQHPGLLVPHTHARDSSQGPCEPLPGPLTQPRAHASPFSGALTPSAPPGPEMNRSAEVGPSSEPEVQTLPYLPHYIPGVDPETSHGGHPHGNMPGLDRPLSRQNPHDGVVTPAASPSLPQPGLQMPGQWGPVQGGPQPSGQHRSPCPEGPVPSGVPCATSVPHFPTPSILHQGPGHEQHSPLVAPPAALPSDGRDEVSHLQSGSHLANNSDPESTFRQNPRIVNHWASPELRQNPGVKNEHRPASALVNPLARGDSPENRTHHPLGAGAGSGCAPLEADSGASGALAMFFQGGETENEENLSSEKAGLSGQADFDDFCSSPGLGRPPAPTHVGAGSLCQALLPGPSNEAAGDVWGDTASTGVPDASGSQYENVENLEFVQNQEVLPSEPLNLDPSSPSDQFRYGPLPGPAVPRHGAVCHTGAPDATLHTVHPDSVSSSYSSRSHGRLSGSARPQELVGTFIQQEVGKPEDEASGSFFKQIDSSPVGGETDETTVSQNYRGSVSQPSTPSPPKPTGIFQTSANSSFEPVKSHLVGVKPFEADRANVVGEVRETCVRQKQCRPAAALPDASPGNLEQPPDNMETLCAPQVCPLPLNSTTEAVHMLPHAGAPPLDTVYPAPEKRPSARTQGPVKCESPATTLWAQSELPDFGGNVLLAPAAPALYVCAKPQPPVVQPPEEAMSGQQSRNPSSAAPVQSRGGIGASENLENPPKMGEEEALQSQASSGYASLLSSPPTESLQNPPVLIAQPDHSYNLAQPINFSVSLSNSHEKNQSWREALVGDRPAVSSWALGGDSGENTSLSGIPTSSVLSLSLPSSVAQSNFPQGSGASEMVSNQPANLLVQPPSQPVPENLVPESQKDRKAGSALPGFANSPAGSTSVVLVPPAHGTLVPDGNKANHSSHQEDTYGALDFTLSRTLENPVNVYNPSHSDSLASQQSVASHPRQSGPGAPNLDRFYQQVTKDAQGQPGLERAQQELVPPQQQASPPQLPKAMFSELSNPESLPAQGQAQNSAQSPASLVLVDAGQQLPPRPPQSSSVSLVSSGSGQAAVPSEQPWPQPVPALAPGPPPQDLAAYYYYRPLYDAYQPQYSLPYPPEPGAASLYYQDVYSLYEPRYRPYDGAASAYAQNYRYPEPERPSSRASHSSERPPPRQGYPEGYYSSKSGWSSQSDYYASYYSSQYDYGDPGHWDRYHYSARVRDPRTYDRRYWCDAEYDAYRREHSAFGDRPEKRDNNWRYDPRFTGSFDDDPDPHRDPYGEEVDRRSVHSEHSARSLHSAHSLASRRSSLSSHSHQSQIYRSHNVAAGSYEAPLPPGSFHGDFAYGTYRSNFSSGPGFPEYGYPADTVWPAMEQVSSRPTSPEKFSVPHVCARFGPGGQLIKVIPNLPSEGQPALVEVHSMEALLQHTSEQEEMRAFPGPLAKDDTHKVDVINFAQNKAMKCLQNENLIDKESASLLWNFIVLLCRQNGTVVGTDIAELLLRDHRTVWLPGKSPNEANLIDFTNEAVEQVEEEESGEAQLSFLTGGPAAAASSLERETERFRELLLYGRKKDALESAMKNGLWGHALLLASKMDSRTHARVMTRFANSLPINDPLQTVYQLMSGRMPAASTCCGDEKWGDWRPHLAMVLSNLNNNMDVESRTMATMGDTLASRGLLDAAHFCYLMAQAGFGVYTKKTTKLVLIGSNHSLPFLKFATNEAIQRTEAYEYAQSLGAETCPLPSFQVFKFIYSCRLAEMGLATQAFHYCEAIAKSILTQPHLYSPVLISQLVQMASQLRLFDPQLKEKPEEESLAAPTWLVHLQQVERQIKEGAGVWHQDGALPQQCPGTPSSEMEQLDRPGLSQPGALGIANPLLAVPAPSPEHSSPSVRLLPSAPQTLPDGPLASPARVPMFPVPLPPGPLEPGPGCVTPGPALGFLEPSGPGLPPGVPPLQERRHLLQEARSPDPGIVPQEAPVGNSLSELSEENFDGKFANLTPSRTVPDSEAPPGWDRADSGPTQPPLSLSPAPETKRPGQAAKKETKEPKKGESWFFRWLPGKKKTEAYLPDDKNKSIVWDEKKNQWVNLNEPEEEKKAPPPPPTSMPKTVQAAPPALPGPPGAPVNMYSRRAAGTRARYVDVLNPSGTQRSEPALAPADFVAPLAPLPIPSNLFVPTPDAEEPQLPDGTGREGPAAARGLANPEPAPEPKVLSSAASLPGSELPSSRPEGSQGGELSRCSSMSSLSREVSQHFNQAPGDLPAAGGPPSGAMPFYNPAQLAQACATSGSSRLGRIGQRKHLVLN
inactive: saracatinib -0.08 | sotrastaurin -0.049 | alvocidib 0.028 | Tubastatin A 0.052 | [1] -0.085 | defactinib -0.016 | rucaparib 0.22 | [2] 0.09 | encorafenib 0.119 | [3] -0.018 | [4] 0.079 | filanesib 0.037 | zotarolimus -0.01 | idasanutlin -0.021 | alisertib 0 | [5] 0.007 | gefitinib 0.046 | [6] -0.148 | lapatinib 0.017 | pictilisib -0.003

RSPRY1 (UniProt Q96DX4)
UniProt Q96DX4, sequence (Q96DX4 whole entry, looked up): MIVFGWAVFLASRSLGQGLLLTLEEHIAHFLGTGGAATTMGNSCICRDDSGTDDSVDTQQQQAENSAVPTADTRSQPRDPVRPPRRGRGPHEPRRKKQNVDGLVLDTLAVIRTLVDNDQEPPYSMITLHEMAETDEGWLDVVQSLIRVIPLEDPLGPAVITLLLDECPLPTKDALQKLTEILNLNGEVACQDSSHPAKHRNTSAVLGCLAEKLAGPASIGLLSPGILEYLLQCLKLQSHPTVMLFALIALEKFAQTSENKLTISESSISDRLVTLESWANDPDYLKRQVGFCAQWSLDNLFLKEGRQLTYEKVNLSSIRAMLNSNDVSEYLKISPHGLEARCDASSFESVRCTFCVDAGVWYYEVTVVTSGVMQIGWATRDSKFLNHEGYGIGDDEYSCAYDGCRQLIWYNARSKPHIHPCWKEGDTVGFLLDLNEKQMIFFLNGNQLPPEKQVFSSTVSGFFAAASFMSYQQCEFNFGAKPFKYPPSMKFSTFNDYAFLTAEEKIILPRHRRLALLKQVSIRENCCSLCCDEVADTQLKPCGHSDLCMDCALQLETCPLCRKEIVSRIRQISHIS
inactive: saracatinib -0.073 | sotrastaurin -0.01 | alvocidib 0.001 | Tubastatin A 0.009 | [1] -0.037 | defactinib 0.013 | rucaparib 0.118 | [2] 0.126 | encorafenib 0.04 | [3] 0.009 | [4] -0.065 | filanesib 0.01 | zotarolimus -0.01 | idasanutlin -0.061 | alisertib -0.051 | [5] -0.006 | gefitinib 0.048 | [6] 0.031 | lapatinib 0.046 | pictilisib 0.054

SEC23IP (UniProt Q9Y6Y8)
inactive: saracatinib -0.097 | sotrastaurin -0.048 | alvocidib -0.157 | Tubastatin A 0.043 | [1] -0.092 | defactinib -0.156 | rucaparib -0.019 | [2] -0.045 | encorafenib 0.058 | [3] 0.025 | [4] -0.006 | filanesib 0 | zotarolimus -0.002 | idasanutlin 0.016 | alisertib 0 | [5] -0.065 | gefitinib 0.009 | [6] -0.096 | lapatinib 0.035 | pictilisib -0.006

RPS9 (UniProt P46781)
inactive: saracatinib -0.044 | sotrastaurin -0.015 | alvocidib 0.237 | Tubastatin A 0.119 | [1] 0.083 | defactinib 0.226 | rucaparib 0.108 | [2] 0.095 | encorafenib 0.118 | [3] -0.027 | [4] -0.036 | filanesib 0.237 | zotarolimus 0.032 | idasanutlin 0.098 | alisertib -0.101 | [5] -0.083 | gefitinib -0.055 | [6] -0.211 | lapatinib 0.084 | pictilisib -0.195

RUFY1 (UniProt Q96T51)
inactive: saracatinib -0.037 | sotrastaurin -0.174 | alvocidib -0.041 | Tubastatin A -0.012 | [1] 0.045 | defactinib -0.071 | rucaparib 0.032 | [2] -0.09 | encorafenib 0.077 | [3] -0.02 | [4] -0.015 | filanesib 0.005 | zotarolimus 0.056 | idasanutlin -0.049 | alisertib 0.047 | [5] 0.02 | gefitinib -0.004 | [6] -0.053 | lapatinib -0.035 | pictilisib -0.009

RPA3 (UniProt P35244)
UniProt P35244, sequence (P35244 whole entry, looked up): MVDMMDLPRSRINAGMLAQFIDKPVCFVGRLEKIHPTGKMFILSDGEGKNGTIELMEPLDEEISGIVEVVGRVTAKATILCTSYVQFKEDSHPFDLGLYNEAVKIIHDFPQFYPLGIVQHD
inactive: saracatinib 0.015 | sotrastaurin -0.014 | alvocidib -0.04 | Tubastatin A 0.022 | [1] 0.181 | defactinib -0.054 | rucaparib -0.048 | [2] 0.015 | encorafenib 0.06 | [3] 0.014 | [4] 0.054 | filanesib -0.038 | zotarolimus 0.056 | idasanutlin -0.064 | alisertib 0.073 | [5] -0.05 | gefitinib -0.01 | [6] -0.048 | lapatinib 0.04 | pictilisib 0.046

RNPEP (UniProt Q9H4A4)
inactive: saracatinib -0.02 | sotrastaurin -0.038 | alvocidib -0.106 | Tubastatin A 0.064 | [1] 0.034 | defactinib -0.036 | rucaparib -0.004 | [2] 0.04 | encorafenib -0.005 | [3] -0.041 | [4] 0.008 | filanesib -0.083 | zotarolimus 0.044 | idasanutlin -0.02 | alisertib -0.018 | [5] -0.009 | gefitinib -0.023 | [6] 0 | lapatinib 0.043 | pictilisib 0.008

SGPL1 (UniProt O95470)
UniProt O95470, sequence (O95470 whole entry, looked up): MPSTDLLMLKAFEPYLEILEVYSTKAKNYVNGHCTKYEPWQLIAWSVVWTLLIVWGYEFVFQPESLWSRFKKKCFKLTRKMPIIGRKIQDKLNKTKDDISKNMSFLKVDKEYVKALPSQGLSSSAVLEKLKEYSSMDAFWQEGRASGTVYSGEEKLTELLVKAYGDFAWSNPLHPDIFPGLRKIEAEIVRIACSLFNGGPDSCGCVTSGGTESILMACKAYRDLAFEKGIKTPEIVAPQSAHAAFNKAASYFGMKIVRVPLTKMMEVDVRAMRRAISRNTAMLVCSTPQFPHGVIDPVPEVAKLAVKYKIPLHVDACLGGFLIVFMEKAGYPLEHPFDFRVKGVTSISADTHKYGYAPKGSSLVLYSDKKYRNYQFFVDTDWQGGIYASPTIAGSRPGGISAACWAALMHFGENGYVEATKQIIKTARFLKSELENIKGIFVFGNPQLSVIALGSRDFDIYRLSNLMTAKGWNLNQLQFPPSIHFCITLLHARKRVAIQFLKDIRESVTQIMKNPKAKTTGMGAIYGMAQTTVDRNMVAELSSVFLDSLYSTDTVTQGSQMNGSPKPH
inactive: saracatinib -0.014 | sotrastaurin 0.03 | alvocidib 0.04 | Tubastatin A -0.031 | [1] 0.064 | defactinib 0.012 | rucaparib 0.1 | [2] 0.015 | encorafenib 0.08 | [3] -0.157 | [4] -0.064 | filanesib 0.107 | zotarolimus -0.011 | idasanutlin 0.051 | alisertib -0.046 | [5] 0.012 | gefitinib 0.001 | [6] -0.115 | lapatinib 0.04 | pictilisib -0.013

Reference: the supplement of paper PMC10849652
